From PubChem BioAssay AID686971 (National Center for Advancing Translational Sciences (NCATS), 2013)
Screen size: about 360,000 compounds; about 7,500 (2.1%) were called active. About 8% were inconclusive and are not listed. This is one part of a sample in which actives are shown more often than they occur. Values without a mark were called inactive. Calls come from the whole dose curve; as a rule, active = well fitted cell-killing curve with a large enough effect; inconclusive = small, poorly fitted or top-dose-only effect, or effect the other way, or another doubt; inactive = no such curve, though single readings can be large or run the other way.
Potency is the fitted concentration of half-maximal effect.

Experiment: qHTS for induction of synthetic lethality in tumor cells producing 2HG: qHTS for the HT-1080-IDH1KD cell line;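 for activity, negative = toxicity: 0% = DMSO wells and -100% = cell-free medium wells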
Conditions: HT-1080 IDH1 knockdown viability, ATP luminescence, 48 h; series mostly up to 46.1 µM; activity, negative = toxicity: at the top concentration
Summary of the method: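 HT-1080-IDH1KD cells (IDH1 knocked down), 750/well in RPMI with 5% FBS, treated with compound 48 h at 37 degrees C. Viability by CellTiter-Glo luminescence, normalised to DMSO and no-cell wells; concentration-response curves classed.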
For `Nc1[nH]c(C(=O)c2ccccc2)c(-c2ccncc2)c1C(=O)NCc1cccc2ccccc12`, the “activity, negative = toxicity” value was 4.84%. For `Cc1ccc(C(=O)N2CCCc3ccccc32)c(Cl)c1`, the “activity, negative = toxicity” value was 0.883%. With `Cc1ccc(OS(=O)Nc2cccc3nccnc23)cc1` (stereo unspecified) the Potency was 11.2 µM (active). With `COc1ccc(Nc2cc(C)nc(-n3nc(C)cc3C)n2)cc1` the Potency was 0.794 µM (active). With `CCOc1cccc(=O)c2c(C)n(CC3CCCO3)c(C)c12` (stereo unspecified) the “activity, negative = toxicity” value was 9.25%. With `C[C@@H]1CN([C@H](C)CO)C(=O)c2cc(-c3ccc(F)cc3)cnc2O[C@H]1CN(C)C(=O)c1ccc(F)cc1` the “activity, negative = toxicity” value was -3.85%. With `Cc1ccc(C)c(OCC(=O)NNC(=O)C2CCC2)c1` the “activity, negative = toxicity” value was 7.65%. In the case of `O=C(C[C@H]1C[C@@H]2c3cc(NC(=O)C4CCC4)ccc3O[C@@H]2[C@H](CO)O1)NC1CCCCC1`, the “activity, negative = toxicity” value is reported as 10.6%. In the case of `COC(=O)C[C@@H]1C=C[C@@H](NC(=O)c2cccnc2)[C@@H](CO)O1`, the “activity, negative = toxicity” value is reported as 8.29%. With `CC(C)C[C@@H]1Cc2[nH][nH]c(=O)c2[C@H](CCc2ccccc2)O1` the “activity, negative = toxicity” value was -20%. For `CCN(CC)C(=O)C(C)N1c2cccc3cccc(c23)S1(=O)=O` (stereo unspecified), the “activity, negative = toxicity” value was 0.219%. With `O=c1ccc2c(-c3ccccc3S(=O)(=O)O)c3ccc(O)c(O)c3oc-2c1O` the Potency was 14.6 µM (active). With `CC(C)CCOc1ccc(C(=O)Nc2cc(S(=O)(=O)N3CCOCC3)ccc2N2CCOCC2)cc1` the “activity, negative = toxicity” value was -1.56%. For `CCOc1cc(/C=N/NC(=O)c2ccncc2)cc(Br)c1O`, the “activity, negative = toxicity” value was 2.86%. With `O=C(NCCO)c1cccc(-c2cccc3nccn23)c1` the “activity, negative = toxicity” value was 0.201%. For `O=C(COC(=O)c1cc[n+]([O-])cc1)Nc1ccc(Cl)c(C(F)(F)F)c1`, the “activity, negative = toxicity” value was 0.909%. In the case of `COc1ccc(S(=O)(=O)N2CCCCC2c2cc(C(=O)NCc3ccc(F)cc3)no2)cc1` (stereo unspecified), the “activity, negative = toxicity” value is reported as -12.8%. For `Cc1cccc(S(=O)(=O)N(C)C[C@@H]2OCc3cnnn3CCCC(=O)N([C@H](C)CO)C[C@@H]2C)c1`, the “activity, negative = toxicity” value was 1.61%. In the case of `Cc1ccccc1NC(=O)Cc1nc(COC(=O)C(C)(C)Oc2ccc(Cl)cc2)cs1`, the “activity, negative = toxicity” value is reported as 2.59%. In the case of `Cc1ccc(CCNC(=O)CN2C(=O)CSc3ccc(S(=O)(=O)N4CCOCC4)cc32)cc1`, the “activity, negative = toxicity” value is reported as 0.335%. In the case of `CCOc1ccc(S(=O)(=O)NCCC(=O)NNC(=O)c2ccc(F)cc2)cc1`, the “activity, negative = toxicity” value is reported as 2.21%. In the case of `Cc1cccc(C)c1-n1nnnc1C1(C)CCC(=O)N1CCOc1ccccc1` (stereo unspecified), the “activity, negative = toxicity” value is reported as 3.21%. For `Cc1cccnc1NC(=O)c1cccc(S(=O)(=O)N2CCN(c3ccc(F)cc3)CC2)c1`, the Potency was 29.1 µM (active). With `Cc1ccnc(SC2CC(=O)N(c3ccccc3)C2=O)n1` (stereo unspecified) the “activity, negative = toxicity” value was -0.931%. In the case of `CCCCNC(=O)OC1CC2CC1[C@H]1CCCCN1C2=O` (stereo partly specified), the Potency is reported as 25.9 µM (active). With `O=C(OCC(=O)N1CCCCCC1)c1cccc(Cl)c1Cl` the “activity, negative = toxicity” value was 16.8%. With `CC1(c2cccc(N)c2)OCCO1` the “activity, negative = toxicity” value was -10.9%. With `Cc1sc2nc(SCC(N)=O)n(C)c(=O)c2c1C` the “activity, negative = toxicity” value was -9.37%. In the case of `COc1cccc(-c2ccc3c(c2)N(Cc2ccccc2OC)C(=O)C(C)S3)c1` (stereo unspecified), the “activity, negative = toxicity” value is reported as -4.09%. In the case of `COC(=O)c1ccc(NC(=O)c2ccccc2NS(=O)(=O)c2ccccc2)cc1`, the Potency is reported as 11.2 µM (active). With `COc1ccc(NC(=O)CN(C)C(=O)c2ccc(COc3ccccc3)o2)cc1` the “activity, negative = toxicity” value was 8.48%. In the case of `C[C@H](CO)N1C[C@H](C)[C@H](CN(C)C(=O)Nc2ccc3c(c2)OCO3)Oc2ncc(Br)cc2C1=O`, the “activity, negative = toxicity” value is reported as 8.51%. With `CC1=C(C(=O)Nc2cccc(C(=O)NCC(C)c3ccccc3)c2)SCCO1` (stereo unspecified) the “activity, negative = toxicity” value was -0.161%. With `COCc1cccc(-c2csc(C(O)c3ccc(F)cc3)n2)c1` (stereo unspecified) the “activity, negative = toxicity” value was -25.4%. With `COc1cccc(C(=O)Nc2ccc3nc4n(c(=O)c3c2)CCCCC4)c1` the “activity, negative = toxicity” value was -9.88%. With `O=C(Nc1cccc2ccccc12)NC1CC1` the “activity, negative = toxicity” value was -1.82%. In the case of `O=C(Nc1ccc(OC(F)(F)F)cc1)c1ccc2c(c1)no[n+]2[O-]`, the Potency is reported as 11.6 µM (active). For `CC(C)C[C@H](NC(=O)Nc1cccc(C(F)(F)F)c1)C(=O)O`, the “activity, negative = toxicity” value was 7.1%. For `CN(Cc1ccccc1)CC(O)COc1ccc(CNCc2cc3ccccc3s2)cc1` (stereo unspecified), the Potency was 20.6 µM (active). With `C=C1C(=O)OC2C1CCC(C)=CCCC1(C)OC21` (stereo unspecified) the Potency was 11.6 µM (active). With `COc1ccc(C(C(=O)NCc2ccccc2)n2c(=O)c(-c3ccccc3)nc3ccccc32)cc1` (stereo unspecified) the “activity, negative = toxicity” value was -15.2%. With `COc1ccc(NC(=O)COC(=O)C2COc3ccccc3O2)cc1` (stereo unspecified) the “activity, negative = toxicity” value was 4.67%. With `Cc1ccc(S(=O)(=O)N2CCOCC2)cc1NC(=O)c1ccncc1` the “activity, negative = toxicity” value was -4.38%. For `COc1cc2nnn(-c3ccncc3)c2cc1OC`, the “activity, negative = toxicity” value was 9.52%. For `CC1(C)NC(=O)N(CC(=O)Nc2ccc(-c3ccccc3)cc2)C1=O`, the “activity, negative = toxicity” value was 3.48%. In the case of `CCOC(=O)[C@]12CCCC=C1N(CCC1=CCCCC1)C(=O)[C@H](CC(=O)N1CCCCC1)C2`, the “activity, negative = toxicity” value is reported as -15.9%. In the case of `CCc1ccc2c(c1)NC(=O)C2(C)Cc1ccc(OC(F)(F)F)cc1` (stereo unspecified), the Potency is reported as 23.1 µM (active). With `O=C(O)C(c1ccccc1)N1C(=O)/C(=C\c2ccc(-c3cccc(Cl)c3)o2)SC1=S` (stereo unspecified) the “activity, negative = toxicity” value was 5.09%. For `COc1ccc(Br)c(Cn2c(C)c(C(=O)NCc3cccs3)sc2=O)c1`, the “activity, negative = toxicity” value was 0.492%. With `Cn1c(CNC(=O)c2ccco2)nnc1SCC(=O)N1CCN(c2ccccc2)CC1` the “activity, negative = toxicity” value was 3.17%. In the case of `Cc1ccc(SCC(=O)N2CCN(c3ccc(F)cc3)CC2)cc1`, the “activity, negative = toxicity” value is reported as 17.4%.
